Pf growth 96h: Primary qHTS for delayed death inhibitors of the malarial parasite plastid, 96 hour incubation | P. falciparum luciferase reporter growth, 96 h | Potency, µM (top dose mostly 28.7 µM), for the others: top-dose activity change, negative = inhibition, most hits filed as inhibitors | hit rate 6.9% among 320,000 | AID 504834, 2011; also: potency is read from the fitted curve at half-maximal effect; % is scaled to controls: 0 for no effect and ±100 for the full control effect
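Readout is luminescence from an integrated firefly luciferase in P. falciparum. Red cells, 2% hematocrit and 0.05% parasitemia final, were cultured with compound through two parasite generations (96 hours) at 37 C, 5% CO2.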
Cycloheximide cs: Cycloheximide Counterscreen for Small Molecule Inhibitors of Shiga Toxin; cell reporter, cycloheximide protein synthesis inhibition counterscreen; max response, %; hit rate 12% among 300,000; AID 2314, 2010; in the data active = max response mostly above about 13%, no sharp cut-off; inactive = mostly below about 14%; also: read at 38.3 µM for the half of the compounds with a filed dose; 0% is about no effect
Pf growth 48h: Primary qHTS for delayed death inhibitors of the malarial parasite plastid, 48 hour incubation | P. falciparum luciferase growth in erythrocytes, 48 h | Potency, µM (doses to about 28.7 µM), for the others: at the top dose activity change, negative = inhibition, actives largely listed as inhibitors | hit rate 5.9% among 310,000 | AID 504832, 2011; also: potency is read from the fitted curve at half-maximal effect; % is scaled to controls: 0 for no effect and ±100 for the full control effect
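Luciferase-expressing P. falciparum in infected erythrocytes (2% hematocrit, 0.1% parasitemia final) in RPMI 1640/0.5% Albumax were exposed to compound for 48 hours at 37 C, 5% CO2; growth read as luminescence.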
Shiga inhibitor: A qHTS for Small Molecule Inhibitors of Shiga Toxin. Vero cells, Shiga toxin protein synthesis inhibition reporter. inhibition, % at 38.7 µM. hit rate 9.2% among 290,000. AID 2315, 2010; in the data active = inhibition mostly above about 28%, no sharp cut-off; inactive = mostly below about 43%; also: 0% is about no effect
HCMV antiviral: qHTS Assay for inhibitors of the human cytomegalovirus (HCMV); AID 1259415, 2018; activity change, negative = inhibition, % at 57.5 µM; HFF cells, HCMV-luciferase reporter, 72 h; stronger effect = lower value; hit rate 4.5% among 410,000; in the data active = activity change below about -60%; inconclusive = no clear call, values can overlap the other calls; inactive = above about -39%; also: % is scaled to controls: 0 for no effect and ±100 for the full control effect
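Cell-based, HFFs, 1000 cells/well, 16 h 37C; cpds in DMSO + HCMV-luc, MOI 1 PFU/cell; 72 h 37C; OneGlo luminescence after 5 min RT; norm. to buffer vs Salinomycin 10uM.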
* = called active by the depositor; i = inactive; u = inconclusive; x = no result given; [ ] = dose if it differs, or a comment. Most compounds without a hit are left out; they make up all but 20% or so of the library. Unless noted, calls follow the shape of the dose curve; as a rule, active = well fitted inhibition curve with a large enough effect; inconclusive = small, poorly fitted or top-dose-only effect, or another doubt; inactive = no such curve, though single readings can be large or run the other way.

SMILES	Pf growth 96h	Cycloheximide cs	Pf growth 48h	Shiga inhibitor	HCMV antiviral
O=C1[C@H]2[C@@H](c3ccc(Cl)cc3)N3C(=O)N(c4cccc(Cl)c4)C(=O)[C@@]3(Cc3ccc(Cl)cc3)[C@H]2C(=O)N1C1CCCCC1	u	x	2.62µM*	x	-4.5
COc1ccccc1Cc1c(-c2ccccc2)nc2ccc(Cl)cn12	x	x	x	x	51.0
CCCS(=O)(=O)NCCc1cc2c(OC)ccc(OC)c2[nH]c1=O	47.7%	-3.7	8.0%	-11.2	-77.2*
COCCOC(=O)C1=C(C)NC(=O)NC1c1cn(-c2ccccc2)nc1-c1cccs1 (centres undefined)	49.6%	0.9	-20.3%	9.6	-0.8
O=C(NC1CCCCCC1)c1ccc(CS(=O)c2cccc(Cl)c2)o1 (centres undefined)	x	x	x	x	9.2
O=C(N[C@@H](Cc1ccccc1)C(O)c1nc2ccccc2[nH]1)c1ccccn1 (some centres undefined)	x	x	x	x	1.8
O=C(CSc1cn(CCNC(=O)c2c(F)cccc2F)c2ccccc12)Nc1ccc2c(c1)OCCO2	x	x	x	x	-8.8
Cc1ccc(C(=O)N2CC(=O)Nc3ccc(Br)cc3C2c2ccc(F)cc2)cc1C (centres undefined)	x	x	x	x	-30.7
CC(=O)NNC(=O)CN1C(=O)/C(=C/c2ccccc2)SC1=S	117.4%	-4.9	-13.6%	10.8	u
COc1ccc(-c2cc(C(F)(F)F)nc(N3CCCCCC3)n2)cc1	16.4%	-2.4	1.8%	-7.6	u
COC(=O)C(O)(c1ccc(NC(=O)c2ccccc2)cc1)C(F)(F)F (centres undefined)	74.3%	51.1*	72.0%	103.1*	7.6
CCC(=O)N1[C@H](CO)[C@@H]2c3ccccc3N(C(=O)Nc3ccc(Cl)cc3)C[C@@H]21	x	x	x	x	21.2
Cc1cc(=O)oc2cc(NC(=O)c3ccccc3C(=O)O)ccc12	59.3%	21.8*	0.1%	64.6	25.5
CSc1ccccc1-c1nnc(-c2ccc(Cl)c(Cl)c2)o1	u	18.8	36.9%	4.7	96.9
COCc1nnc(NC(=O)c2cccc(NC(=O)C(C)C)c2)s1	-29.8%	14.0*	88.8%	26.7*	21.1
CC(C)NC(=O)c1cc(-c2ccco2)on1	u	32.4*	134.2%	105.7*	91.8
CC(C)(C)n1nnnc1C(c1ccc(C(F)(F)F)cc1)N(Cc1ccccc1)Cc1ccco1 (centres undefined)	8.9%	-3.4	u	-7.6	-81.6*
CC(=O)Nc1ccc2c(CN3C(=O)NC(C)(c4ccc(C)cc4)C3=O)cc(=O)oc2c1 (centres undefined)	u	-1.9	u	-4.2	-1.8
Cc1cc(C)n2nc(SCCOc3ccccc3F)nc2n1	13.4%	25.8*	22.2%	113.9*	36.3
CCOc1ccc(CCNC(=O)Cn2ccc3ccccc3c2=O)cc1OCC	u	-2.0	-14.0%	25.1	-16.7
CC(C)CCN1CCN(Cc2coc3ccccc3c2=O)CC1CCO (centres undefined)	4.15µM*	12.5	2.8%	23.2	24.7
CC(C)=CCN1CCN(Cc2cccc3nccnc23)CC1CCO (centres undefined)	u	0.7	32.2%	7.3	-39.0
CCOC(=O)c1nnsc1N	1.8%	-1.4	0.7%	-5.4	16.1
Cc1ccc(N/N=C/c2ccc(N3CCOCC3)cc2)cc1C	10.4µM*	59.0*	-16.4%	135.7*	0.5
O=C(c1ccc(Oc2ccccc2)cc1)c1nc2c(n1O)CCCC2	1.0%	21.1*	x	46.5	11.9
SMILES	Pf growth 96h	Cycloheximide cs	Pf growth 48h	Shiga inhibitor	HCMV antiviral
Fc1ccc(N2CCN(c3cnc4ccccc4n3)CC2)cc1	207.1%	48.7*	x	91.1*	75.8
CC(C)CCCC(C)NC(=O)c1cc(S(=O)(=O)N2CCCCC2)ccc1N1CCOCC1 (centres undefined)	9.28µM*	x	u	x	-6.1
Cc1ccc(NC(=O)c2cc(-c3cccs3)on2)cc1	12.0%	38.2*	145.2%	130.6*	6.8
Cc1cccc(C(=O)Nc2ccc(C(=O)/C=C/c3ccncc3)cc2)c1	209.2%	-7.9	u	-24.2	-101.3*
Cc1cccc(N(CC(=O)NC(C)C)C(=O)c2ccc(N3CCCC3)nc2)c1	24.9%	-0.5	u	-4.3	-34.6
C#Cc1ccc(CN2CCC(Oc3cc(C(=O)NC4CC4)ccc3OC)CC2)cc1	-0.7%	0.7	13.1µM*	-4.8	-22.7
O=[N+]([O-])c1cc(S(=O)(=O)N2CCCCC2)ccc1NCCCN1CCOCC1	1.47µM*	43.0	u	42.1*	u
COc1ccc(/C=C2/S/C(=N/S(=O)(=O)Cc3ccccc3)NC2=O)cc1OC	11.7µM*	-2.8	u	2.9	37.6
Cc1c(O)ccc2c(=O)c(Oc3ccccc3)coc12	17.2%	-1.4	8.4%	-1.4	-9.6
COc1ccc(CCNCC(=O)Nc2ccc(C(=O)N3CCCCC3)cc2)cc1	5.5%	-2.3	-12.0%	-4.1	u
Cc1ccc(NC(=O)CCC(=O)N/N=C/c2cccnc2)cc1	3.7µM*	-4.0	12.1%	18.6	-16.0
CCOCC(=O)Nc1c(C(=O)Nc2ccc3c(c2)OCCO3)oc2ccccc12	138.4%	36.9*	147.2%	126.4*	-95.8*
O=C(Nc1nccs1)c1ccc(-c2ccc(Cl)cc2)o1	1.1%	51.0*	u	94.1*	101.6
NC(N)=Nc1nc2ccc([N+](=O)[O-])cc2[nH]1	4.15µM*	9.4*	8.28µM*	24.0	-20.4
Cc1ccc(/C(O)=C2/C(=O)C(=O)N(CCCn3ccnc3)C2c2ccccn2)cc1 (centres undefined)	u	-1.8	3.8%	-10.2	x
COc1ccc(OC)c(CNC(=O)CCn2c(=O)c3cccn3c3ccc(F)cc32)c1	6.0%	-4.9	19.3%	8.9	-34.7
CCC/C(=N/NC(=O)c1ccc2c(c1)OCO2)c1cccs1	u	96.4*	78.4%	88.7*	60.8
COc1ccc(N2CC(C(=O)Nc3ccc(S(=O)(=O)N4CCCCC4)cc3)CC2=O)cc1 (centres undefined)	-21.5%	-3.8	u	-6.9	-34.7
Cc1ccc(N2C(=O)N3[C@H](c4ccc(Cl)cc4)[C@@H]4C(=O)N(C5CCCCC5)C(=O)[C@@H]4[C@]3(Cc3ccccc3)C2=O)cc1	3.7µM*	9.7*	u	19.3*	-19.5
O=C(N/N=C/c1ccc(OC(=O)c2ccc3c(c2)OCO3)cc1)c1cncc(Br)c1	-4.0%	-1.6	16.4%	-9.0	23.6
O=C(c1cc2cc(Br)ccc2s1)N1CCOCC1	42.5%	21.2*	u	31.5	-27.7
O=C(c1cc(Br)ccc1Cl)N1CCC2(CC1)OCCO2	-8.4%	-2.1	13.1%	-3.6	12.0
O=C(COC(=O)c1cc(S(=O)(=O)N2CCOCC2)cs1)c1ccccc1	9.28µM*	6.9	18.8%	-0.1	32.8
CC(C)Cc1nc(Nc2ccccc2C#N)c2nnn(Cc3ccccc3)c2n1	u	1.3	u	33.6	-28.5
COc1ccc(C(=O)NCC2CCCO2)cc1OC (centres undefined)	14.3%	-2.0	14.4%	12.1	-25.1
C/C(=N\Nc1nc(C)cc(C)n1)c1ccc(N2CCOCC2)cc1	u	17.1	u	20.3	-68.6*
CCOc1ccc(NC(=O)c2[nH]c(C)c(C(C)=O)c2C)cc1	9.1%	30.8*	63.1%	42.6*	19.9
CC(=O)O[C@]1(C(C)=O)CC[C@H]2[C@@H]3C[C@H](C)C4=CC(=O)CC[C@]4(C)[C@H]3CC[C@@]21C	11.7µM*	-1.5	13.1µM*	8.2	56.1

Screening results from PubChem BioAssay.
